Records with an inconclusive call do not appear. Where a call stands in place of a potency, no number is given. Where a structure was tested more than once in an assay, its records may differ in their call. Active and inactive are the calls of the source. Unless noted, calls follow the shape of the dose curve; as a rule, active = well fitted curve in the direction sought with a large enough effect in the repeat runs; inconclusive = weak or mixed curves; inactive = no such curve, though single readings can be large; an effect the other way counts as inactive or inconclusive.
What was measured:
[1] = qHTS assay for small molecules that induce genotoxicity in human embryonic kidney cells expressing luciferase-tagged ATAD5 (AID 651632); also: nearly all actives have a fitted effect of over 15% in size
Method in brief: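 Increased luciferase signal from ATAD5-tagged reporter cells indicates DNA-damage-driven ATAD5 induction. HEK293T cells are treated for 16 hr at 37C before detection with Amplite.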

[2] = qHTS assay for small molecule agonists of the p53 signaling pathway - cell viability (AID 651633; calls by dose curve; also: nearly all actives have a fitted effect of over 30% in size; also: potency is read from the fitted curve at half-maximal effect)
Method in brief: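 p53RE-bla cells, seeded at 4,000 per well and rested 5 h at 37 C/5% CO2, received compounds in DMSO for 16 h at 37 C. CellTiter-Glo was then added, and luminescence was read after 30 min at room temperature to gauge cytotoxicity.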

[3] = qHTS assay for small molecules that induce genotoxicity in human embryonic kidney cells expressing luciferase-tagged ATAD5 - cell viability (AID 651634; calls by dose curve; also: nearly all actives have a fitted effect of over 25% in size; also: potency is read from the fitted curve at half-maximal effect)
Method in brief: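 Cytotoxicity counterscreen in HEK293T cells bearing an ATAD5-luciferase reporter: live-cell protease activity measured by CellTiter-Fluor fluorescence after 15.5 hr compound exposure.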

[4] = qHTS assay for small molecule disruptors of the mitochondrial membrane potential - cell viability (AID 720634; calls by dose curve; also: nearly all actives have a fitted effect of over 20% in size; also: potency is read from the fitted curve at half-maximal effect)
Method in brief: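 After overnight attachment at 37 C, HepG2 cells received compound or DMSO vehicle for 1 hr. Viability is then taken from ATP-driven luminescence following a 30 min room-temperature CellTiter-Glo step.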

[5] = qHTS assay for small molecule disruptors of the mitochondrial membrane potential (AID 720635); also: potency is read from the fitted curve at half-maximal effect
Method in brief: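 HepG2 cells (2,000/well) attached overnight at 37C, then took compound for 1 hr at 37C, 5% CO2. Mito-MPS dye was added for 30 min; fluorescence was read at 490/535 nm (monomers) and 540/590 nm (aggregates).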

[6] = qHTS assay to test for compound auto fluorescence at 590 nm (red) in HepG2 cells (AID 720674)
Method in brief: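 Intrinsic compound fluorescence in the red window (Ex/Em 540/590 nm) is measured in attached HepG2 cells exposed for 1 hr, DMSO vehicle as baseline, benchmarked to Rose Bengal sodium.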

[7] = qHTS assay to test for compound auto fluorescence at 535 nm (green) in HepG2 cells (AID 720675)
[8] = qHTS assay to test for compound auto fluorescence at 460 nm (blue) in HEK293 cells (AID 720678)
Method in brief: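 Cells were seeded and left to adhere for 4-5 hr at 37C. Compounds were then pin-transferred. After an overnight incubation at 37C under 5% CO2, intrinsic fluorescence at 405/460 nm was measured and referenced to triamterene.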

[9] = qHTS assay to test for compound auto fluorescence at 590 nm (red) in HEK293 cells (AID 720679)
Method in brief: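 Each well held 2,000 HEK293 cells in medium containing 10% dialyzed FBS. Following 4-5 hr attachment at 37C, 23 nL test compound or DMSO was added; plates sat overnight, and red fluorescence (540/590nm) was recorded.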

[10] = qHTS assay for small molecule agonists of the p53 signaling pathway (AID 651631; calls by dose curve; also: potency is read from the fitted curve at half-maximal effect; nearly all actives have a fitted effect of over 15% in size)
Method in brief: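 Agonist mode screen using a stably integrated beta-lactamase gene under p53 response elements in HCT-116 cells. Compound exposure lasts 16 h at 37 °C; fluorescence intensity is measured following 2 h FRET substrate loading.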

SMILES	Potency [1]	Potency [2]	Potency [3]	Potency [4]	Potency [5]	outcome [6]	outcome [7]	Potency [8]	outcome [9]	fluorescence, % of triamterene [8]	fluorescence, % of fluorescent control [9]	fluorescence, relative to Rose Bengal [6]	fluorescence, % of fluorescein control [7]	Potency [10]
CCCCCCCC/C=C\CCCCCCCCO	inactive	inactive	inactive	inactive	inactive	inactive	inactive	inactive	inactive					
C[C@]1(Cn2ccnn2)[C@H](C(=O)O)N2C(=O)C[C@H]2S1(=O)=O	inactive	inactive	inactive	inactive		inactive	inactive	inactive	inactive					
C1COC1	inactive	inactive	inactive	inactive	inactive	inactive	inactive	inactive	inactive					
CN1C(C(=O)Nc2ccccn2)=C(O)c2sccc2S1(=O)=O	inactive	inactive	inactive	inactive	7.17 µM (active)					0.367% [at 18.6 µM] (inactive)	0.192% [at 18.6 µM] (inactive)			
COC(=O)CS	inactive	inactive	inactive	inactive	inactive	inactive	inactive	inactive	inactive					
N#CCc1ccc(Cl)cc1Cl	inactive	inactive	inactive	inactive		inactive	inactive	inactive	inactive					
O=C(Nc1cccc2c(=O)cc(-c3nn[nH]n3)oc12)c1ccc(OCCCCc2ccccc2)cc1	inactive	inactive	inactive	inactive		inactive	inactive	inactive	inactive					
Cc1cc(C)c(N)cc1C	inactive	inactive	inactive	inactive	inactive	inactive	inactive	inactive	inactive					
CCOc1ccccc1O[C@H](c1ccccc1)[C@H]1CNCCO1	inactive	inactive	inactive	inactive		inactive	inactive	inactive	inactive					
CCCCCC[C@@H](O)C/C=C\CCCCCCCC(=O)O	inactive	21.1 µM (active) and inactive	inactive	inactive	inactive	inactive	inactive	inactive	inactive					
c1ccc2c(c1)CCc1ccccc1N2	inactive	inactive	inactive	54.8 µM (active)	19.4 µM (active)		inactive	inactive	inactive					
CN1CCCC(CC2c3ccccc3Sc3ccccc32)C1 (stereo not given)	inactive	inactive	inactive	inactive						0.136% [at 18.6 µM] (inactive)	-0.0119% [at 18.6 µM] (inactive)	0.272% [at 18.6 µM] (inactive)	-0.0795% [at 18.6 µM] (inactive)	
OCCOCC#CCOCCO	inactive	inactive	inactive	inactive		inactive	inactive	inactive	inactive					
C=CC(=O)OCC1CC2CC1C1CCC(COC(=O)C=C)C21 (stereo not given)				inactive		inactive	inactive	inactive	inactive					54.5 µM (active)
CC(CN(C)C)C(C)(O)Cc1ccc(Cl)cc1 (stereo not given)	inactive	inactive	inactive	inactive	inactive	inactive	inactive	inactive	inactive					
CC1CC(OC(=O)C(O)c2ccccc2)CC(C)(C)N1C (stereo not given)	inactive	inactive	inactive	inactive		inactive	inactive	inactive	inactive					
CCC(C)COC(C)=O (stereo not given)	inactive	inactive	inactive	inactive	inactive	inactive	inactive	inactive	inactive					
CC(=O)OCC(=O)NCCCOc1cccc(CN2CCCCC2)c1	inactive	inactive	inactive	inactive	inactive	inactive		inactive	inactive					
Cc1c(C)c2c(c(C)c1OC(=O)CCC(=O)OCCO)CC[C@@](C)(CCC[C@H](C)CCC[C@H](C)CCCC(C)C)O2	inactive	21.1 µM (active)	23.7 µM (active)	inactive	inactive	inactive	inactive	inactive	inactive					
CCC(=O)C1CC(C(C)C)CC=C1C (stereo not given)	inactive	inactive	inactive	inactive	inactive	inactive		inactive	inactive					
CCC(C)(C)OC	inactive	inactive	inactive	inactive	inactive	inactive	inactive	inactive	inactive					
CC(=O)Oc1ccc([N+](=O)[O-])cc1CCl	inactive	inactive	30.6 µM (active)	inactive	54.5 µM (active)	inactive		inactive	inactive					
CC1=Nc2ccc3ccccc3c2C1(C)C	inactive	inactive	inactive	inactive	19.3 µM (active)	inactive		inactive	inactive					

Source: PubChem BioAssay (Tox21)
